ALOX12 inh – ALOX12 (human) lipoxygenase inhibition; Potency, µM (doses to about 108 µM), inactives show at the highest dose activity change, negative = inhibition, hits mostly inhibitors; P18054; purified 12hLO, xylenol orange hydroperoxide absorbance; 580,000 compounds, 1.1% hits; also: potency is read from the fitted curve at half-maximal effect; % is scaled to controls: 0 for no effect and ±100 for the full control effect
Target sequence (P18054 whole entry, looked up): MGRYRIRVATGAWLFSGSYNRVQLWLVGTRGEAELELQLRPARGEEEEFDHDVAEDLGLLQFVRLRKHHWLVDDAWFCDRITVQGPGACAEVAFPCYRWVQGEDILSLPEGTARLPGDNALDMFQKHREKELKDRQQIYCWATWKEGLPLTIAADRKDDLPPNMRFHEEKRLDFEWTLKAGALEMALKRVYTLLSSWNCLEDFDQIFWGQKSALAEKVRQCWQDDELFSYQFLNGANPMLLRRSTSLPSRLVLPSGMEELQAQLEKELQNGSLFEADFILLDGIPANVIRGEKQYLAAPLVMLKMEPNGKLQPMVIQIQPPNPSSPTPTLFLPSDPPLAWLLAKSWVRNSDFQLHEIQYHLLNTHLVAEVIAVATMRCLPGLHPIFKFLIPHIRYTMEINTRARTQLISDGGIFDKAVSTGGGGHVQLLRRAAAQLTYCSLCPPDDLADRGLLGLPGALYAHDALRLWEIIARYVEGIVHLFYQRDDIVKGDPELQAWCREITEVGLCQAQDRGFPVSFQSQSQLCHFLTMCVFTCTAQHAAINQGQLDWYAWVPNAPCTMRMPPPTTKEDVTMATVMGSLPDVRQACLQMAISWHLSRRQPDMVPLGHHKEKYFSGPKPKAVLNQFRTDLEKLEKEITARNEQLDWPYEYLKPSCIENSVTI
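Hydroperoxide product was detected by ferrous iron/xylenol orange as the 573 to 405 nm absorbance ratio. Arachidonic acid at 40 uM (final) was turned over for 30 min at room temperature by 150 nM human 12hLO, pH 7.0 Hepes buffer, after 15 min compound preincubation.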
IL-2 act – IL-2 activation | activation, % (series mostly up to about 46 µM) | IL-2 activation reporter assay, cell-based qHTS; stimulated with anti-CD3/CD4/CD28 beads; in transgenic mouse T cells | 360,000 compounds, 0.065% hits; in the data active = activation above about 50%; inconclusive = mostly about 30% to 49%; also: 0% is about no effect
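Using fluorescent plate cytometry, EGFP and DsRed are detected in transgenic mouse T cells stimulated 18 h at 37 degrees C with antibody-coated beads after 60 min compound pretreatment.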
uPA generation – blocks generation of uPA at the cell surface | cell surface uPA generation assay, qHTS | Potency, µM (top dose mostly 38.3 µM), inactives show top-dose activity change, negative = inhibition, most hits filed as inhibitors | 330,000 compounds, 0.31% hits | AID 540303; active = well fitted inhibition curve with a large enough effect; inconclusive = small, poorly fitted or top-dose-only effect; inactive = no such curve, though single readings can be large or run the other way; tested in mouse RAW 264.7 cells; also: potency is read from the fitted curve at half-maximal effect; % is scaled to controls: 0 for no effect and ±100 for the full control effect; nearly all actives have a fitted effect of over 55% in size
a7 integrin act – integrin-mediated muscular dystrophy alleviation activation | alpha7betagal myoblasts, beta-gal FDG fluorescence, 48 h | Potency, µM (series often up to 38.3 µM), inactives show at the top dose activation, hits mostly activators | 350,000 compounds, 0.064% hits;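 also: potency is read from the fitted curve at half-maximal effect; 100% = response of the positive control SU9516; nearly all actives have a fitted effect of over 60% in size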
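Alpha7betagal+/- myoblasts (passage 13) were plated 16-24 hr, then exposed to compounds (1:260 dilution of DMSO stock) for 48 hours at 37C. After MPER lysis, β-galactosidase reporter activity was read as FDG fluorescence (ex 480/em 540) after 30 minutes.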
Nrf2 ARE act – activators of Nrf2 (ARE) signaling | AREc32 ARE-luciferase reporter (MCF7-derived line), luminescence, 24 h | Potency, µM (titrated, usually from 46.1 µM), for the others: top-dose activation, most hits filed as activators | 410,000 compounds, 0.31% hits | AID 624171; also: potency is read from the fitted curve at half-maximal effect; % of control where 0% means no effect; nearly all actives have a fitted effect of over 65% in size
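Nrf2 activation is followed as ARE-luciferase induction in the AREc32 line after one day of compound treatment; luminescence is read with Steady-Glo.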
An asterisk follows results filed as active; ? = inconclusive; . = no result shown; [ ] = dose if it differs, or a comment. Hits are enriched below; roughly 1.5% of the tested compounds scored in any of these assays. Unless noted, calls follow the shape of the dose curve; as a rule, active = well fitted curve in the direction sought with a large enough effect; inconclusive = small, poorly fitted or top-dose-only effect, or another doubt; inactive = no such curve, though single readings can be large; an effect the other way counts as inactive or inconclusive.

SMILES	ALOX12 inh	IL-2 act	uPA generation	a7 integrin act	Nrf2 ARE act
CCNC(=O)NC(=O)C(C)OC(=O)c1cc(C)nc2ccccc12 (configuration not stated)	13%	.	.	.	.
COC(=O)[C@H](CC(C)C)N1Cc2cc(OC)cc(OC)c2-c2ccccc2S1(=O)=O	25µM*	0	-19%	-12%	4%
CCOc1cc(-c2noc(N)c2C#N)cc(OCC)c1OCC	-19%	0	-2%	-56%	?
S=C1NCCc2ccccc2C1c1ccccc1 (configuration not stated)	35µM*	-1	7%	-24%	0%
COc1ccc2ccccc2c1C1CC(=O)N2CN(Cc3ccco3)CSC2=C1C#N (configuration not stated)	?	-2	-8%	-20%	8%
COc1ccc(CN2CCn3c(nnc3C3CCNCC3)C2)cc1	10%[6.33 µM]	.	.	.	.
CN(C)c1ccc(C(=O)N2CC[C@@H](CC(=O)O)[C@@H](CCN3CCN(c4cccc(C(F)(F)F)c4)CC3)C2)cc1	-8%	.	.	.	.
CC1CCN(c2nc3ccc(C(=O)NCCCN4CCCCC4C)cc3s2)CC1 (configuration not stated)	3%	1	11µM*	-51%	0%
COCCN1CCCCCC(O)c2cc(C(=O)N3CCN(CC(C)C)CC3)ccc21 (configuration not stated)	61%	.	.	.	.
Clc1ccc2c(c1)C1OCCC1C(c1ccco1)N2 (configuration not stated)	?	-1	-3%	-22%	5.6µM*
O=c1nc(N/N=C/c2c[nH]c3ccccc23)cn[nH]1	13%	-2	-1%	-1%	1%
CN(C)S(=O)(=O)c1cccc(NC(=S)NNC(=O)c2cc3ccccc3cc2O)c1	35µM*	2	8%	-10%	-1%
Cc1ccc(S(=O)(=O)N2CC[C@@H](CC(=O)O)[C@@H](CCN(CCN3CCOCC3)c3ccccc3)C2)cc1	71%	.	.	.	.
C/C(=N\Nc1cccc(C(F)(F)F)c1)c1ccc(O)cc1	35µM*	1	-19%	6%	10%
CCN=c1scc(C)n1/N=C/c1ccc(O)c(O)c1O	?	0	1%	-44%	10%
O=C(NNc1ccccc1C(F)(F)F)c1sccc1Br	40µM*	-1	-11%	-22%	8%
C=C(C)C1CC=C(C)/C(=N\NC(=S)Nc2ccc(C)cc2)C1 (configuration not stated)	22µM*	0	-5%	22%	3%
CCc1noc(-c2cn(C3CCN(C(=O)Cc4cccc(OC)c4)CC3)nn2)n1	-6%	.	.	.	.
CCCCn1nc(C(=O)NCC(c2cccs2)N2CCOCC2)c2ccccc2c1=O (configuration not stated)	3%	-1	11µM*	-19%	1%
O=C(CCl)N1N=C(c2ccco2)CC1c1ccco1 (configuration not stated)	?	-1	-15%	-64%	16µM*
Cc1ccc(-n2c(-c3ccccc3)cc(/C=N/NC(=O)CC#N)c2-c2ccccc2)cc1	15%	.	.	.	.
Cc1ccc2oc(=O)c(/C=C(\O)c3ccco3)nc2c1	6%	6	-9%	-39%	?
CCCCCc1nc(N)c(C#N)c(-c2ccco2)c1CCCC	-9%	4	6%	-1%	5%
O=C(NCc1ccc(F)cc1)c1n[nH]c2c1CCCC2	61%	.	.	.	.
O=C(O)c1ccccc1NS(=O)(=O)c1ccc(N/N=C/c2cccc(O)c2O)c([N+](=O)[O-])c1	40µM*	-1	-1%	-10%	1%
SMILES	ALOX12 inh	IL-2 act	uPA generation	a7 integrin act	Nrf2 ARE act
CC(=O)c1c(C)[nH]c(C(=O)C(C)Sc2ccc(F)c(Cl)c2)c1C (configuration not stated)	45µM*	.	.	.	.
S=c1nccc(-c2ccc(Cl)cc2)[nH]1	13µM*	0	3%	-7%	2%
CCCCNC(=O)Cn1cc(C#N)c2ccccc21	-28%	.	.	.	.
O=C(c1ccc(Cl)cc1)N1CC(CO)C2(CCNCC2)C1 (configuration not stated)	40µM*	.	.	.	.
O=S(=O)(O)c1cc(Cl)cc(N=Nc2ccc(O)cc2O)c1O	45µM*	0	-8%	9%	11%
CCOC(=O)c1ccccc1NC(=O)Cn1nc2n(c1=O)CCCCC2	8%	.	.	.	.
CN1CCN([C@H]2[C@@H]3OC[C@@H](O3)[C@@H](NC(=O)Nc3cccc(C#N)c3)[C@@H]2O)CC1	-4%[176 µM]	.	.	.	.
Cc1cc(C)n2nc(-c3ccc(Cl)cc3)cc2n1	0%	1	-7%	1%	14µM*
c1ccc(-c2nc(CSC3=NCCCN3)cs2)cc1	16µM*	.	.	.	.
CCOc1cc(/C=C/C(=O)c2cccc(Cl)c2)cc(Cl)c1O	5.6µM*	.	.	.	.
COc1ccc(NC(=O)c2cc(-c3ccccc3O)on2)cc1OC	0.63µM*	.	.	.	.
Cc1ccc2nc3sc(C(=O)NCc4ccco4)c(N)c3cc2c1	349%	167*	-1%	-6%	0%
COCCN(C(=O)COC(=O)/C=C/c1nc2ccccc2s1)c1c(N)n(Cc2ccccc2)c(=O)[nH]c1=O	-2%	-1	-10%	-52%	?
CC1CCc2sc(C(=O)N/N=C3/CCCCc4ccccc43)cc2C1 (configuration not stated)	1.3µM*	.	.	.	.
O=C(CSc1nc(=O)n2cc(Cl)ccc2n1)Nc1ccc2c(c1)OCO2	?	312*	3%	-32%	0%
O=C(Nc1nc2c(Cl)cccc2s1)c1ccc([N+](=O)[O-])o1	-3%	1	-11%	-9%	5µM*
CC(C)C(NC(=O)COc1ccc2ccccc2c1)C(=O)N/N=C/C=C/c1ccccc1 (configuration not stated)	8.9µM*	-3	.	1%	1%
CCNC(=O)NC(=O)C(C)OC(=O)c1cc(-c2ccco2)nc2ccccc12 (configuration not stated)	13µM*	.	.	.	.
COC(=O)CNC(=O)CSc1ccccn1	?	0	6%	26%	0%
CCOC(=O)N1CCN(CC(=O)Nc2cc(OCC)ccc2OCC)CC1	1.6µM*	-2	-3%	4%	0%
Fc1ccc(NC(=S)Nc2ccc(Cl)cc2)cc1	-29%	-4	-3%	-21%	6%
COCCCN(CCC(=O)NCc1ccc2c(c1)OCO2)C(=O)c1cc(C)oc1C	-8%	.	.	.	.
Cc1cc(S(=O)(=O)Nc2ccc(O)c(Sc3nc4ccccc4s3)c2)ccc1Cl	?	.	.	.	-1%
CCCOc1ccc(-c2cc(C(=O)OC)c3ccccc3n2)cc1	-20%	.	.	.	.

High-throughput results (PubChem BioAssay)
